Inconclusive results are not listed. The source made the active and inactive calls. Calls come from the whole dose curve; as a rule, active = well fitted curve in the direction sought with a large enough effect in the repeat runs; inconclusive = weak or mixed curves; inactive = no such curve, though single readings can be large; an effect the other way counts as inactive or inconclusive.
Legend:
[1] = qHTS RealTime-Glo MT Cell Viability Assay in HEK293 cells - 40 hour (AID 1224874); details: RealTime-Glo luminescence; max response: active compounds read low; note: nearly all actives have a fitted effect of over 50% in size; note: potency is the fitted concentration of half-maximal effect
Outline: (§1)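 Kinetic, non-lysing viability readout. Seed HEK293 (600/well) with reagent, incubate 5 h at 37 C/5% CO2, pin 23 nL compound in DMSO, incubate at 37 C, read luminescence at 0, 8, 16, 24, 32, 40 h.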

[2] = A CellTox Green Cytotoxicity Assay to monitor cytotoxicity in HEK293 cells - 24 hour (AID 1224875); note: series mostly up to about 77 µM; nearly all actives have a fitted effect of over 45% in size
Outline: (§2)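 Real-time, in one plate: 600 HEK293 cells/well with dead-cell DNA dye, pinned compound after 5 h, 37 C incubation over 40 h; viable cells give no appreciable fluorescence.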

[3] = A CellTox Green Cytotoxicity Assay to monitor cytotoxicity in HepG2 cells - 16 hour (AID 1224876); note: nearly all actives have a fitted effect of over 45% in size
Outline: (§3)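 Cytotoxicity was tracked as dead-cell DNA fluorescence in HepG2 cells treated with test compounds at 37 C; each time-point value comes from one kinetic series spanning 0, 8, 16, 24, 32 and 40 h.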

[4] = qHTS RealTime-Glo MT Cell Viability Assay in HepG2 cells - 32 hour (AID 1224877); note: nearly all actives have a fitted effect of over 55% in size; note: potency is the fitted concentration of half-maximal effect
Outline: (§4)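 Luminescence read-out: viable HepG2 cells reduce a prosubstrate to a NanoLuc substrate, giving a signal proportional to live cell number. Reads taken at 0, 8, 16, 24, 32 and 40 h of compound exposure at 37 C.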

[5] = A CellTox Green Cytotoxicity Assay to monitor cytotoxicity in HepG2 cells - 24 hour (AID 1224878); note: nearly all actives have a fitted effect of over 45% in size
Outline: as §3

[6] = qHTS RealTime-Glo MT Cell Viability Assay in HEK293 cells - 0 hour (AID 1224880); note: top concentration of the series differs between compounds; nearly all actives have a fitted effect of over 45% in size
Outline: as §1

[7] = A CellTox Green Cytotoxicity Assay to monitor cytotoxicity in HEK293 cells - 32 hour (AID 1224881); note: nearly all actives have a fitted effect of over 40% in size; note: potency is the fitted concentration of half-maximal effect
Outline: as §2

[8] = A CellTox Green Cytotoxicity Assay to monitor cytotoxicity in HepG2 cells - 0 hour (AID 1224882); note: nearly all actives have a fitted effect of over 35% in size
Outline: as §3

[9] = A CellTox Green Cytotoxicity Assay to monitor cytotoxicity in HepG2 cells - 32 hour (AID 1224883); note: nearly all actives have a fitted effect of over 50% in size
Outline: as §3

[10] = A CellTox Green Cytotoxicity Assay to monitor cytotoxicity in HEK293 cells - 8 hour (AID 1224884); note: nearly all actives have a fitted effect of over 35% in size
Outline: as §2

[11] = qHTS RealTime-Glo MT Cell Viability Assay in HepG2 cells - 16 hour (AID 1224885); note: nearly all actives have a fitted effect of over 50% in size
Outline: as §4

[12] = qHTS RealTime-Glo MT Cell Viability Assay in HEK293 cells - 24 hour (AID 1224886); note: nearly all actives have a fitted effect of over 50% in size; note: potency is the fitted concentration of half-maximal effect
Outline: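 Nonlytic real-time viability readout: viable cells convert prosubstrate to NanoLuc substrate, giving luminescence proportional to live cell number. HEK293, 600 cells/well, compound added after 5 h, continuous culture at 37 C.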

[13] = qHTS RealTime-Glo MT Cell Viability Assay in HEK293 cells - 8 hour (AID 1224887); note: nearly all actives have a fitted effect of over 50% in size; note: potency is the fitted concentration of half-maximal effect
Outline: as §1

[14] = A CellTox Green Cytotoxicity Assay to monitor cytotoxicity in HEK293 cells - 16 hour (AID 1224888); note: nearly all actives have a fitted effect of over 35% in size
Outline: as §2

[15] = qHTS RealTime-Glo MT Cell Viability Assay in HepG2 cells - 0 hour (AID 1224889); note: nearly all actives have a fitted effect of over 50% in size
Outline: as §4

[16] = A CellTox Green Cytotoxicity Assay to monitor cytotoxicity in HepG2 cells - 8 hour (AID 1224890); note: nearly all actives have a fitted effect of over 45% in size
Outline: as §3

[17] = qHTS assay to identify small molecule antagonists of the estrogen receptor alpha (ER-alpha) signaling pathway using the BG1 cell line in the presence of 0.1 nM 17-beta-estradiol - cell viability counter screen (AID 1259241); note: nearly all actives have a fitted effect of over 40% in size
Outline: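 Live-cell protease activity (CellTiter-Fluor fluorescence, 30 min) was read in the same wells after VM7Luc4E2 cells had been exposed to compounds with 0.1 nM 17beta-estradiol for 22 hr at 37C.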

[18] = qHTS assay to identify small molecule antagonists of the androgen receptor (AR) signaling pathway using the MDA cell line in the presence of 0.5 nM R1881 - cell viability counter screen (AID 1259242); note: nearly all actives have a fitted effect of over 45% in size
Outline: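 Cells seeded at 3,000/well and allowed 5 hr at 37C, 0% CO2 before compound transfer and R1881 (0.5 nM final) addition; 16 hr later, live-cell protease fluorescence indicated cytotoxicity.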

[19] = qHTS RealTime-Glo MT Cell Viability Assay in HepG2 cells - 8 hour (AID 1224873); note: nearly all actives have a fitted effect of over 55% in size
Outline: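 HepG2 cells (600/well) mixed with RealTime-Glo MT reagent, settled 5 h at 37 C/5% CO2 before compound addition. Nonlytic NanoLuc luminescence from viable-cell prosubstrate reduction read repeatedly during 40 h treatment at 37 C.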

[20] = A CellTox Green Cytotoxicity Assay to monitor cytotoxicity in HepG2 cells - 40 hour (AID 1224879); note: nearly all actives have a fitted effect of over 40% in size
Outline: as §3
% is set by controls: 0 for no effect and ±100 for the full control effect.

NC(=O)c1cccc([N+](=O)[O-])c1
inactive: max response [1] -0.169% | Potency [2] | Potency [3] | Potency [4] | Potency [5] | Potency [6] | Potency [7] | Potency [8] | Potency [9] | Potency [10] | Potency [11] | Potency [12] | Potency [13] | Potency [14] | Potency [15] | Potency [16] | Potency [17] | Potency [18]

CCCCOC(=O)CC
inactive: Potency [19] | Potency [2] | Potency [4] | Potency [6] | Potency [7] | Potency [8] | Potency [11] | Potency [12] | Potency [13] | Potency [14] | Potency [16] | Potency [17] | Potency [18]

CCn1c2ccccc2c2cc([N+](=O)[O-])ccc21
inactive: max response [1] -23.8% | Potency [2] | Potency [3] | Potency [4] | Potency [20] | Potency [6] | Potency [7] | Potency [8] | Potency [9] | Potency [14] | Potency [15] | Potency [16] | Potency [17] | Potency [18]

Nc1nc2c(ncn2COCCO)c(=O)[nH]1
inactive: max response [1] 0.456% | Potency [2] | Potency [3] | Potency [4] | Potency [20] | Potency [6] | Potency [7] | Potency [8] | Potency [9] | Potency [10] | Potency [11] | Potency [13] | Potency [14] | Potency [15] | Potency [17] | Potency [18]

CC[N+](CC)(CC)CCOc1ccc(/C=C/c2ccccc2)cc1
active: Potency [4] 26.8 µM | Potency [7] 6.74 µM
inactive: Potency [19] | Potency [3] | Potency [5] | Potency [6] | Potency [8] | Potency [10] | Potency [11] | Potency [13] | Potency [14] | Potency [15] | Potency [16] | Potency [17]

Nc1nc(N)nc(-c2cc(Cl)ccc2Cl)n1
inactive: max response [1] 3.58% | Potency [2] | Potency [3] | Potency [4] | Potency [6] | Potency [7] | Potency [8] | Potency [9] | Potency [10] | Potency [11] | Potency [12] | Potency [13] | Potency [14] | Potency [15] | Potency [16] | Potency [17]

CC(C)=CCNc1ncnc2c1ncn2[C@@H]1O[C@H](CO)[C@@H](O)[C@H]1O
inactive: Potency [19] | Potency [2] | Potency [4] | Potency [6] | Potency [7] | Potency [11] | Potency [12] | Potency [13] | Potency [14] | Potency [17] | Potency [18]

O=C(O)c1cccc(C(F)(F)F)c1
inactive: max response [1] -0.78% | Potency [2] | Potency [3] | Potency [4] | Potency [5] | Potency [6] | Potency [7] | Potency [8] | Potency [9] | Potency [11] | Potency [12] | Potency [13] | Potency [14] | Potency [15] | Potency [16] | Potency [17] | Potency [18]

Clc1nnc(Cl)c2ccccc12
inactive: max response [1] -4.03% | Potency [2] | Potency [3] | Potency [4] | Potency [20] | Potency [6] | Potency [7] | Potency [8] | Potency [9] | Potency [10] | Potency [11] | Potency [12] | Potency [13] | Potency [14] | Potency [15] | Potency [17]

O=C(O)c1cc(-c2ccc(F)cc2F)ccc1O
inactive: max response [1] -1.84% | Potency [2] | Potency [3] | Potency [4] | Potency [5] | Potency [6] | Potency [7] | Potency [8] | Potency [9] | Potency [10] | Potency [11] | Potency [12] | Potency [13] | Potency [14] | Potency [16] | Potency [17]

CNC(=O)c1ccccc1Sc1ccc2c(/C=C/c3ccccn3)n[nH]c2c1
active: Potency [1] 8.49 µM | Potency [12] 7.56 µM
inactive: Potency [2] | Potency [3] | Potency [4] | Potency [5] | Potency [20] | Potency [7] | Potency [8] | Potency [9] | Potency [14] | Potency [16] | Potency [17]

Nc1ccc(C(=O)O)c(O)c1
inactive: max response [1] -4.05% | Potency [2] | Potency [3] | Potency [4] | Potency [6] | Potency [7] | Potency [9] | Potency [10] | Potency [11] | Potency [12] | Potency [13] | Potency [14] | Potency [15] | Potency [17] | Potency [18]

CC(C)CCOC(=O)/C=C/c1ccccc1
inactive: max response [1] -4.61% | Potency [2] | Potency [3] | Potency [4] | Potency [5] | Potency [20] | Potency [6] | Potency [7] | Potency [8] | Potency [9] | Potency [10] | Potency [11] | Potency [12] | Potency [13] | Potency [14] | Potency [16] | Potency [17] | Potency [18]

Nc1cc(Cl)c(O)c(Cl)c1
inactive: max response [1] -1.5% | Potency [2] | Potency [3] | Potency [4] | Potency [5] | Potency [20] | Potency [6] | Potency [7] | Potency [8] | Potency [9] | Potency [10] | Potency [11] | Potency [14] | Potency [15] | Potency [16] | Potency [17]
active: Potency [13] 43.6 µM
